High-throughput results as filed in PubChem.
KB-3-1 cytotox: kills parental KB-3-1 adenocarcinoma cells. KB-3-1 viability, CellTiter-Glo ATP luminescence, 72 h. Potency, µM (doses to about 46.1 µM), actives largely listed as cytotoxic. 400,000 compounds, 1.4% hits. AID 1347075; further: nearly all actives have a fitted effect of over 60% in size
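Here the drug-naive KB-3-1 line serves as comparator for MDR sub-line selectivity; cells received compound titrations, 72 h at 37 °C, then CellTiter-Glo readout.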
HT1080 IDH1KD tx: toxicity to HT-1080 IDH1 knockdown cells (counter line) | HT-1080 IDH1 knockdown viability, ATP luminescence, 48 h | Potency, µM (top dose mostly 46.1 µM), inactives show at the highest dose activity, negative = toxicity, actives largely listed as cytotoxic | 360,000 compounds, 2% hits;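 further: 0% = DMSO wells and -100% = cell-free medium wells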
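HT-1080-IDH1KD cells (IDH1 knocked down), 750/well in RPMI with 5% FBS, treated with compound 48 h at 37 degrees C. Viability by CellTiter-Glo luminescence, normalised to DMSO and no-cell wells; concentration-response curves classed.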
HT1080-NT tox: kills 2HG-producing HT-1080-NT fibrosarcoma cells. Potency, µM (doses to about 46.1 µM), for inactives: top-dose activity, negative = less viability, usual class: cytotoxic. AID 686970. 360,000 compounds, 1.6% hits. HT-1080-NT fibrosarcoma viability, CellTiter-Glo ATP luminescence, 48 h;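 further: NT is the 2HG producing partner of a matched IDH1 knockdown line; 0% = DMSO-treated cells and -100% = media-only wells without cells; nearly all actives have a fitted effect of over 55% in size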
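Viability by CellTiter-Glo luminescence after 48 h compound exposure at 37C of HT-1080-NT cells (750/well, RPMI, 5% FBS). % activity scaled between DMSO wells and medium-only wells, then curve-fitted and categorized by curve class.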
KB-V1 MDR tox: kills drug-selected multidrug resistant KB-V1 cells; AID 1347076; Potency, µM (series often up to 46.1 µM), actives largely listed as cytotoxic; 400,000 compounds, 3.4% hits; KB-V1 MDR cells viability, CellTiter-Glo, 72 h; further: nearly all actives have a fitted effect of over 60% in size
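Potencies derive from concentration-effect curves fitted to normalized luminescence (CellTiter-Glo) of KB-V1 cells treated for 72 h at 37 degrees C in phenol-red-free DMEM containing 10% FBS.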
Active calls of the source: *; i = inactive; ? = inconclusive; . = no result given; ! = a repeat was not active. In the library only some 5.7% were active in any assay of this set; here they are far more common. The call rests on the fitted dose curve; in most records, active means well fitted curve in the direction sought with a large enough effect; inconclusive means small, poorly fitted or top-dose-only effect, or another doubt; inactive means no such curve, though single readings can be large; an effect the other way counts as inactive or inconclusive. Unless noted, on the % scale 0 is the no-effect control and ±100 the full control effect; potency means the concentration at half of the fitted maximal effect.

SMILES	KB-3-1 cytotox	HT1080 IDH1KD tx	HT1080-NT tox	KB-V1 MDR tox
CC(C)(C)N(NC(=O)Nc1ccc(F)cc1)C(=O)c1ccccc1	i	-3%	2%	i
O=C(NCc1ccc(-c2nc3ccccc3s2)cc1)c1ccco1	i	7%	9%	23µM*
CCc1ccc(Nc2cnn(-c3nc4ccccc4s3)c(=O)c2Cl)cc1	i	1%	-8%	13µM*
COc1ccc(C(=O)C2CCCN(Cc3cccn3-c3ccccn3)C2)c(OC)c1 (stereo not drawn)	i	15µM*	6.5µM*	?
CCOC(=O)N1CCN(C(=O)C[C@@H]2C[C@@]3(C(=O)OCC)CCC=C3N(Cc3ccc(Cl)cc3Cl)C2=O)CC1	i	?	-17%	10µM*
CCCSc1ccc2nc(-c3ccccc3)cn2c1	18µM*	12µM*	12µM*	21µM*
O=C(NC1CCCC1)C(c1ccc(F)cc1)N(Cc1ccc(Cl)cc1)C(=O)CCl (stereo not drawn)	?	-13%	-1%	16µM*
Cc1ccc2[nH]c(=O)c(CN(CC3CCCO3)C(=S)Nc3ccccc3)cc2c1 (stereo not drawn)	?	-11%	-4%	4.1µM*
CC1CCC(NC(=O)C2CCN(c3nc4ccccc4s3)CC2)CC1 (stereo not drawn)	?	12%	15%	7.3µM*
COc1ccc(NC(=O)C(=O)NCc2ccco2)c(OC)c1	i	.	.	i
COc1ccc(OC)c(/C=C/c2ccc3ccccc3[n+]2C)c1	?	.	.	i
COC(=O)c1ccc2nc(-c3cccc(Br)c3)c(Cc3ccccc3)n2c1	i	1%	11%	?
CCN1CCN(c2cc(C)c3cc(NC(=S)N4CCCC4)ccc3n2)CC1	i	-9%	?	i
Cc1ccccc1OCC(=O)NNC(=S)NC(=O)c1ccco1	?	8.9µM*	?	i
CC1=C/C(=C\c2ccc(N(C)C)cc2)c2ccccc21	i	.	.	i
CN1CCC(NCCC(c2ccc(F)cc2)c2ccc(Cl)cc2)CC1 (stereo not drawn)	16µM*	5.2µM*	4.1µM*	?
COc1ccc(OC)c(NC(=O)CN2C(=O)CCc3cc(S(=O)(=O)N4CCCCC4)ccc32)c1	i	.	.	i
CCSc1ccccc1C(=O)N1CCN(Cc2ccc3c(c2)OCO3)CC1	i	0%	8%	18µM*
O=C(Nc1ccc(Cl)c(C(F)(F)F)c1)C1Cc2c(-c3ccc4c(c3)OCO4)ccnc2O1 (stereo not drawn)	i	21µM*	?	i
Cc1ccc(N2CCN(S(=O)(=O)c3nnc(NC(=O)c4cccc(F)c4)s3)CC2)cc1	i	.	.	i
COc1cc2nc(N3CCCN(C)CC3)nc(N)c2cc1OC	.	-15%	-3%	.
O=C(Nc1ccc(S(=O)(=O)N2CCCCCC2)cc1)c1ccc(Br)o1	?	-17%	1%	5.8µM*
O=C(CSc1nnc(-c2ccccc2Cl)o1)N1CCCc2ccccc21	?	.	.	i
Cc1cnc2c(C)ccc(C)c2c1/C=C/c1ccc(N(C)C)cc1	i	.	.	i
CC(C)/C=C(/C(=O)c1ccc(Cl)cc1Cl)n1cncn1	i	0%	-16%	i
SMILES	KB-3-1 cytotox	HT1080 IDH1KD tx	HT1080-NT tox	KB-V1 MDR tox
COc1ccc(CNC(=O)c2ccc(CS(=O)(=O)Cc3ccccc3F)o2)cc1	i	6%	0%	?
CC(C)c1ccc(N(C(=O)c2snc(C(N)=O)c2N)C(C(=O)NCC2CCCO2)c2ccc(N(C)C)cc2)cc1 (stereo not drawn)	?	?	-15%	21µM*
O=C(NCC(c1ccco1)N1CCCCC1)c1ccc(COc2ccc(Cl)cc2)cc1 (stereo not drawn)	?	?	18µM*	i
Cc1ccc(Cn2ncc3c(N4CCN(Cc5ccc(Cl)cc5)CC4)ncnc32)cc1	?	-12%	-2%	2.6µM*
CNS(=O)(=O)c1cn(CC(=O)Nc2ccc(OC)cc2OC)cc1S(=O)(=O)NC	i	.	.	i
CN[C@H]1CC[C@@H](c2ccc(Cl)c(Cl)c2)c2ccccc21	?	.	7.3µM*	21µM*!
CCN1CCN(c2ccc(S(=O)(=O)N3CCCCC3)cc2NC(=O)c2ccc([N+](=O)[O-])o2)CC1	?	2%	-1%	?
COCCNc1nc(NCc2cccc(OC)c2OC)c2sccc2n1	i	-21%	?	?
